Experimental data: PubChem BioAssay (NCATS)
Records with an inconclusive call do not appear. Values without a mark were called inactive. Activity calls are given as the source filed them. Calls follow the shape of the dose curve; as a rule, active = well fitted inhibition curve with a large enough effect; inconclusive = small, poorly fitted or top-dose-only effect; inactive = flat fitted curve, though single readings scatter.

Legend:
HaCat [1] = assay: Cytotoxic Profiling of Annotated Libraries Using Quantitative High-Throughput Screening (AID 1296008); conditions: Five cell lines viability, CellTiter-Glo ATP luminescence, 48-72 h; max response: active compounds read low; as to max response: % is scaled to controls: 0 for no effect and ±100 for the full control effect
Method in brief: (§1)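 Compounds were pin-transferred onto cells and incubated 48 or 72 hr at 37 degree Celsius, 95% humidity. CellTiter-Glo was added, plates sat 10 min at room temperature, then ATP-coupled luminescence was imaged as the viability read-out.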

KB-3-1 = assay: as above; conditions: Five cell lines viability, CellTiter-Glo ATP luminescence, 48-72 h; max response: active compounds read low
Method in brief: as §1

NIH3T3 = assay: as above; conditions: Five cell lines viability, CellTiter-Glo ATP luminescence, 48-72 h; max response: active compounds read low
Method in brief: as §1

MCC-13 = assay: qHTS assay to identify novel small-molecules to repurpose for Merkel cell carcinoma treatment (AID 1296009); conditions: MCC and control cell lines, CellTiter-Glo viability, 72 h; series mostly up to 46 µM
Method in brief: (§2)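 Luminescence from CellTiter-Glo, read 10 min after addition at room temperature, reported viability following a 72 hr, 37 degree celsius treatment with NPC or MIPE compounds in titration; values normalized to plate controls.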

MCC-26 = assay: as above; conditions: MCC and control cell lines, CellTiter-Glo viability, 72 h; series mostly up to 46 µM
Method in brief: as §2

HEK293 = assay: Cytotoxic Profiling of Annotated Libraries Using Quantitative High-Throughput Screening (AID 1296008); conditions: Five cell lines viability, CellTiter-Glo ATP luminescence, 48-72 h; max response: active compounds read low; as to max response: % is scaled to controls: 0 for no effect and ±100 for the full control effect
Method in brief: as §1

P93_24 = assay: qHTS profiling for inhibitors of Plasmodium falciparum proliferation (AID 504749); conditions: P. falciparum in erythrocytes, SYBR Green DNA, 72 h; series mostly up to 28.7 µM
Method in brief: (§3)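 Fluorescence of SYBR Green-bound parasite DNA, read at 485/535 nm, served as the growth measure. Infected erythrocytes were cultured with compound 72 h; artemisinin (0.29 uM) and DMSO wells defined the normalization range.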

P94_40 = assay: as above; conditions: P. falciparum in erythrocytes, SYBR Green DNA, 72 h; series mostly up to 28.7 µM
Method in brief: as §3

PC15 = assay: as above; conditions: P. falciparum in erythrocytes, SYBR Green DNA, 72 h; series mostly up to 28.7 µM
Method in brief: as §3

PC49 = assay: as above; conditions: P. falciparum in erythrocytes, SYBR Green DNA, 72 h; series mostly up to 28.7 µM
Method in brief: as §3

SC27B = assay: as above; conditions: P. falciparum in erythrocytes, SYBR Green DNA, 72 h; series mostly up to 28.7 µM
Method in brief: as §3

TAB109 = assay: as above; conditions: P. falciparum in erythrocytes, SYBR Green DNA, 72 h; series mostly up to 28.7 µM
Method in brief: as §3

TAB113 = assay: as above; conditions: P. falciparum in erythrocytes, SYBR Green DNA, 72 h; series mostly up to 28.7 µM
Method in brief: as §3

TAB165 = assay: as above; conditions: P. falciparum in erythrocytes, SYBR Green DNA, 72 h; series mostly up to 28.7 µM
Method in brief: as §3

W2 = assay: as above; conditions: P. falciparum in erythrocytes, SYBR Green DNA, 72 h; series mostly up to 28.7 µM
Method in brief: as §3

HACAT [2] = assay: qHTS assay to identify novel small-molecules to repurpose for Merkel cell carcinoma treatment (AID 1296009); conditions: MCC and control cell lines, CellTiter-Glo viability, 72 h; at 44.8 µM (top of the series) unless noted
Method in brief: as §2

PAD = assay: qHTS profiling for inhibitors of Plasmodium falciparum proliferation (AID 504749); conditions: P. falciparum in erythrocytes, SYBR Green DNA, 72 h; series mostly up to 28.7 µM
Method in brief: as §3

PC26 = assay: as above; conditions: P. falciparum in erythrocytes, SYBR Green DNA, 72 h; series mostly up to 28.7 µM
Method in brief: as §3
Also: nearly all actives have a fitted effect of over 60% in size.
Potency is read from the fitted curve at half-maximal effect.

Molecule N#Cc1c(C2CCNCC2)cc(-c2c(O)cccc2OCC2CC2)nc1N has a max response (HaCat [1]) of -15.5%, a max response (KB-3-1) of -14.2% and a max response (NIH3T3) of -27%. The Potency (MCC-13) was “inactive” and the Potency (MCC-26) was “inactive”.
In the case of CC[C@@]1([C@@H]2O[C@@H]([C@H]3O[C@@](O)(CO)[C@H](C)C[C@H]3C)C[C@H]2C)CC[C@H]([C@]2(C)CC[C@]3(C[C@H](O)[C@@H](C)[C@@H]([C@@H](C)[C@@H](OC)[C@H](C)C(=O)O)O3)O2)O1, the Potency (HEK293) was 144 nM (active) and the Potency (MCC-26) was “inactive”.
With CCCCCCCCCCCC(CC1OC(=O)C1CCCCCC)OC(=O)C(CC(C)C)NC=O (stereo not given) the Potency (P93_24) was 891 nM (active), the Potency (P94_40) was 355 nM (active) and the Potency (PC15) was 1120 nM (active). The Potency (PC49) was 891 nM (active), the Potency (SC27B) was 447 nM (active) and the Potency (TAB109) was 794 nM (active). For the same molecule, the Potency (TAB113) was 282 nM (active), the Potency (TAB165) was 398 nM (active) and the Potency (W2) was 675 nM (active). For the same molecule, the outcome (HaCat [1]) was “inactive”, the max response (KB-3-1) was 7.07% and the max response (NIH3T3) was 0.608%. For the same molecule, the outcome (HACAT [2]) was “inactive”, the Potency (MCC-13) was “inactive” and the Potency (MCC-26) was “inactive”.
With Nc1nc(N)c2nc(-c3cccc(O)c3)c(-c3cccc(O)c3)nc2n1 the Potency (HaCat [1]) was 14800 nM (active), the Potency (KB-3-1) was 10500 nM (active) and the Potency (MCC-13) was “inactive”. The Potency (MCC-26) was “inactive”.
In the case of CC(C)n1cnc2c(NCCc3ccc(O)cc3)nc(-c3csc4ccccc34)nc21, the max response (NIH3T3) was -7.93% and the Potency (MCC-13) was “inactive”.
CC(C)NC[C@@H](C(=O)N1CCN(c2ncnc3c2[C@H](C)C[C@H]3O)CC1)c1ccc(Cl)cc1 was tested, and the Potency (HEK293) was 209 nM (active), the Potency (HaCat [1]) was 4180 nM (active) and the Potency (MCC-13) was “inactive”. For the same molecule, the Potency (MCC-26) was “inactive”.
For CN1[C@H]2CC(OC(=O)[C@@H](CO)c3ccccc3)C[C@H]1[C@H]1O[C@H]12 (stereo not given in full), the outcome (HACAT [2]) was “inactive [at 17.4 µM]”, the Potency (MCC-13) was “inactive” and the Potency (MCC-26) was “inactive”.
In the case of O=C(CCCCCCC(=O)Nc1cccnc1)NO, the Potency (KB-3-1) was 14800 nM (active) and the Potency (MCC-13) was 26400 nM (active).
In the case of C=CC(=O)Nc1cc(NC(=O)c2ccc(C)c(NC(=O)c3ccno3)c2)cc(C(F)(F)F)c1, the outcome (HaCat [1]) was “inactive”, the max response (NIH3T3) was -0.953% and the outcome (HACAT [2]) was “inactive”. The Potency (MCC-13) was “inactive” and the Potency (MCC-26) was “inactive”.
With CCCCCCCCc1ccc(CCC(N)(CO)CO)cc1 the Potency (HEK293) was 26400 nM (active), the Potency (HaCat [1]) was 18700 nM (active) and the Potency (MCC-13) was “inactive”. For the same molecule, the Potency (MCC-26) was “inactive”.
For O=C(NC1CC1)c1cccc(-c2ccc3c(NC(=O)C4CC4)n[nH]c3c2)c1, the Potency (KB-3-1) was 4180 nM (active).
With CCCNC(=O)[C@H]1O[C@H]1C(=O)N[C@H](C(=O)N1CCC[C@@H]1C(=O)OC)C(C)CC (stereo not given in full) the Potency (HEK293) was 10500 nM (active), the outcome (HaCat [1]) was “inactive” and the outcome (HACAT [2]) was “inactive”. The Potency (MCC-13) was 20900 nM (active).
Cc1ccc(-n2[nH]c(C)c(N=Nc3cccc(-c4cccc(C(=O)O)c4)c3O)c2=O)cc1C was tested, and the Potency (HaCat [1]) was 21100 nM (active), the max response (KB-3-1) was -13.9% and the Potency (MCC-13) was “inactive”. For the same molecule, the Potency (MCC-26) was “inactive”.
In the case of CCOc1cc2c(c(F)c1OCC)C(=N)N(CC(=O)c1cc(N3CCOCC3)c(OC)c(C(C)(C)C)c1)C2, the Potency (HEK293) was 16400 nM (active), the Potency (MCC-13) was “inactive” and the Potency (MCC-26) was “inactive”.
In the case of CCC(C(=O)O)C1CCC(C)C(C(C)C(O)C(C)C(=O)C(CC)C2OC3(C=CC(O)[C@@]4(CC[C@](C)(C5CC[C@@](O)(CC)C(C)O5)O4)O3)C(C)CC2C)O1 (stereo not given in full), the Potency (P93_24) was 891 nM (active), the Potency (P94_40) was 501 nM (active) and the Potency (PAD) was 1410 nM (active). For the same molecule, the Potency (PC15) was 2000 nM (active), the Potency (PC26) was 478 nM (active) and the Potency (PC49) was 2510 nM (active). For the same molecule, the Potency (SC27B) was 794 nM (active), the Potency (TAB109) was 1000 nM (active) and the Potency (TAB113) was 891 nM (active). For the same molecule, the Potency (TAB165) was 708 nM (active), the Potency (W2) was 757 nM (active) and the Potency (HEK293) was 1180 nM (active). The Potency (NIH3T3) was 8330 nM (active) and the Potency (MCC-13) was 10500 nM (active).
With CC(C)[C@H](CO)Nc1nc(Nc2cccc(Cl)c2)c2ncn(C(C)C)c2n1 the Potency (HaCat [1]) was 16600 nM (active), the Potency (NIH3T3) was 10500 nM (active) and the Potency (MCC-26) was “inactive”.
